Shn3 inh set2: Schnurri-3 reporter inhibition in Clone20 osteoblasts. 360,000 compounds, 0.52% hits. inhibition, % at 12.5 µM. Clone20 osteoblast Shn3 3'UTR firefly luciferase, 24 h. AID 588674;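 active = mean inhibition of at least 75% with every replicate also reaching 75%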
KKLEB tox: CF airway cell cytotoxicity counter-screen. KKLEB CF airway cells viability, ATPlite luminescence, overnight; hits give low values; cells stimulated with P. aeruginosa culture filtrate. activity change (cytotoxicity), % at 5 µM. 360,000 compounds, 0.36% hits. AID 602141;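 active = corrected activity change at or below -50% at 5 µM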
CF NFkB inh: cystic fibrosis NF-kB activation inhibition; KKLEB NF-kB-GFP reporter, PAF-induced, GFP fluorescence overnight; inhibition, % at 5 µM; 360,000 compounds, 0.86% hits;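 active = at least 50% inhibition at 5 µM, scaled per plate between neutral and stimulator controls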;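 note: PAF is a Pseudomonas aeruginosa culture filtrate used as stimulus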
Peg3 prom inh: inhibitors of Peg3 promoter | HeLa PEG-Prom luciferase reporter, luminescence, overnight | inhibition, % at 20 µM | 360,000 compounds, 1.7% hits;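 active = inhibition of at least 50% at 20 µM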
LMP1 NFkB inh: reduces LMP1-driven NF-kappaB luciferase signal; LMP1-induced NF-kappaB luciferase reporter cells, luminescence; inhibition, % at 12.5 µM; 350,000 compounds, 0.69% hits; in the data active = inhibition above about 41%
TRPM1 prom inh: inhibitors of MITF-driven TRPM1 promoter in melanoma cells; SK-MEL-5 TRPM1 promoter luciferase, 24 h; inhibition, % at 12.5 µM; 330,000 compounds, 0.83% hits; AID 488899;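 active = mean inhibition across replicates of 60% or more, whatever share of single replicates reaches that level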
Hits are given with their value. An excerpt weighted towards active compounds, which were near 2.9% of everything screened.

`O=C(O)c1cccc(NS(=O)(=O)c2ccc3c(c2)C(=O)c2ccccc2C3=O)c1` gave Shn3 inh set2 inactive, KKLEB tox inactive, CF NFkB inh inactive, Peg3 prom inh inactive, LMP1 NFkB inh inactive and TRPM1 prom inh inactive.
`CCN(CC)CCCNc1ccc(-c2nnc(-c3ccc(OCC(C)C)cc3)o2)cn1` gave Shn3 inh set2 inactive, KKLEB tox inactive, CF NFkB inh inactive, Peg3 prom inh 113.3, LMP1 NFkB inh inactive and TRPM1 prom inh 76.7.
`OCCCn1c(C2CCCN2c2nc(-c3ccc(Cl)cc3)cs2)nc2cc(Cl)c(N3CCCCC3)cc21` (stereo not drawn) gave Shn3 inh set2 inactive, KKLEB tox inactive, CF NFkB inh inactive, Peg3 prom inh 71.9, LMP1 NFkB inh inactive and TRPM1 prom inh inactive.
Screening N#C/C(=C\c1cccn1S(=O)(=O)c1cccc([N+](=O)[O-])c1)S(=O)(=O)c1ccc(F)cc1 returned Shn3 inh set2 inactive, KKLEB tox inactive, CF NFkB inh inactive and Peg3 prom inh inactive.
CC(C)CCOc1ccc(C(=O)NNC(=O)CNC(=O)c2ccccc2F)cc1 was read as Shn3 inh set2 inactive, KKLEB tox inactive, CF NFkB inh inactive, Peg3 prom inh inactive, LMP1 NFkB inh inactive and TRPM1 prom inh inactive.
Screening CCCCC(=O)NC(c1cccc([N+](=O)[O-])c1)c1ccc2cccnc2c1O (stereo not drawn) returned Shn3 inh set2 89, KKLEB tox inactive, CF NFkB inh inactive, Peg3 prom inh 58, LMP1 NFkB inh 50 and TRPM1 prom inh inactive.
Nc1c(N(CCC2=CCCCC2)C(=O)COc2ccc(F)cc2Cl)c(=O)[nH]c(=O)n1Cc1ccccc1 was read as Shn3 inh set2 inactive, KKLEB tox inactive, CF NFkB inh inactive, Peg3 prom inh 106, LMP1 NFkB inh inactive and TRPM1 prom inh 97.
For COc1ccc(F)cc1-c1cc(NC(C)=O)c2ncc(-c3cccc(C(F)(F)F)c3)n2c1 the results were Shn3 inh set2 inactive, KKLEB tox inactive, CF NFkB inh inactive and Peg3 prom inh inactive.
For COc1ccc(NC(=O)C(C)(C)Oc2ccc(Cl)cc2)cn1 the results were Shn3 inh set2 inactive, KKLEB tox inactive, CF NFkB inh inactive, Peg3 prom inh inactive, LMP1 NFkB inh inactive and TRPM1 prom inh inactive.
`COc1ccc(-c2nn(-c3ccccc3)cc2C(=O)N/N=C/c2ccc([N+](=O)[O-])o2)cc1` gave Shn3 inh set2 inactive, KKLEB tox inactive, CF NFkB inh inactive, Peg3 prom inh inactive, LMP1 NFkB inh inactive and TRPM1 prom inh 90.
Clc1ccc(/C=C/c2nc3ccccc3[nH]2)c(Cl)c1 was read as Shn3 inh set2 inactive, KKLEB tox -76.1, CF NFkB inh inactive, Peg3 prom inh inactive, LMP1 NFkB inh inactive and TRPM1 prom inh inactive.
Screening O=C(Oc1c(CN2CCOCC2)cc(Cl)c2cccnc12)c1ccccc1Br returned KKLEB tox inactive, CF NFkB inh inactive, Peg3 prom inh inactive, LMP1 NFkB inh inactive and TRPM1 prom inh 70.
CN(C)c1ccc(CNC(=O)C2(C)Cc3c(-c4cccc(C(F)(F)F)c4)ccnc3O2)cc1 (stereo not drawn) was read as Shn3 inh set2 inactive, KKLEB tox inactive, CF NFkB inh inactive and Peg3 prom inh inactive.
COc1cc(OC)c2c(-c3ccccc3)cc(=O)oc2c1C(CCN1CCCC(C)C1)c1ccc(N(C)C)cc1 (stereo not drawn) was read as Shn3 inh set2 inactive, KKLEB tox inactive, CF NFkB inh inactive, Peg3 prom inh 78, LMP1 NFkB inh inactive and TRPM1 prom inh inactive.
CN1CCN(c2ccccc2NC(=O)c2ccc([N+](=O)[O-])o2)CC1 was read as Shn3 inh set2 inactive, KKLEB tox inactive, CF NFkB inh inactive, Peg3 prom inh 61, LMP1 NFkB inh inactive and TRPM1 prom inh 79.
For CC1(C(=O)NS(=O)(=O)c2cccc(C#N)c2)CCN1C(=O)CCC1CCCC1 (stereo not drawn) the results were Shn3 inh set2 inactive, KKLEB tox inactive, CF NFkB inh inactive and Peg3 prom inh inactive.
Cc1nc(SCC(=O)N2CCN(c3ccccc3)CC2)c2oc3ccccc3c2n1 was read as Shn3 inh set2 inactive, KKLEB tox inactive, CF NFkB inh inactive, Peg3 prom inh 56, LMP1 NFkB inh inactive and TRPM1 prom inh inactive.
`CCN(CC)c1nc(-c2ccccc2)nc2ccccc12` gave Shn3 inh set2 inactive, KKLEB tox inactive, CF NFkB inh inactive, Peg3 prom inh inactive, LMP1 NFkB inh inactive and TRPM1 prom inh inactive.
`Cc1cccc(NC(=O)c2c([N+](=O)[O-])c(C(C)(C)C)nn2C)c1` gave Shn3 inh set2 inactive, KKLEB tox inactive, CF NFkB inh inactive, Peg3 prom inh inactive, LMP1 NFkB inh inactive and TRPM1 prom inh inactive.
`Cn1ncc([N+](=O)[O-])c1C(=O)Nc1ccccc1C#N` gave Shn3 inh set2 inactive, KKLEB tox inactive, CF NFkB inh inactive, Peg3 prom inh inactive and LMP1 NFkB inh inactive.
CNc1ncnc2c1cnn2C1CCCCO1 (stereo not drawn) was read as Shn3 inh set2 inactive, KKLEB tox inactive, CF NFkB inh inactive, Peg3 prom inh inactive, LMP1 NFkB inh inactive and TRPM1 prom inh inactive.
`CCOc1[nH]n(-c2ccccc2)c(=O)c1C=NCc1ccncc1` gave Shn3 inh set2 inactive, KKLEB tox inactive, CF NFkB inh inactive, Peg3 prom inh inactive, LMP1 NFkB inh inactive and TRPM1 prom inh inactive.
COc1ccccc1OCC(=O)N/N=C/c1cccc2cccnc12 was read as Shn3 inh set2 inactive, KKLEB tox inactive, CF NFkB inh inactive, Peg3 prom inh inactive, LMP1 NFkB inh inactive and TRPM1 prom inh inactive.
CCn1c2ccccc2c2nc3cc(C(=O)O)ccc3nc21 was read as Shn3 inh set2 inactive, KKLEB tox -62.9, CF NFkB inh inactive, Peg3 prom inh inactive, LMP1 NFkB inh inactive and TRPM1 prom inh inactive.
COCCN1C[C@@H](CO)O[C@@H](n2cnc3c(N(C)C)ncnc32)C1 was read as Shn3 inh set2 inactive, KKLEB tox inactive, CF NFkB inh inactive and Peg3 prom inh inactive.
`CCOc1cc2c3c(c1)C(C)=CC(C)(C)N3C(=O)C2=O` gave Shn3 inh set2 inactive, KKLEB tox inactive, CF NFkB inh inactive, Peg3 prom inh inactive, LMP1 NFkB inh inactive and TRPM1 prom inh inactive.
For CCOc1cccc(C(=O)Nc2cccc(-c3nnc(-c4ccccc4)o3)c2)c1 the results were Shn3 inh set2 inactive, KKLEB tox inactive, CF NFkB inh inactive, Peg3 prom inh 75.8, LMP1 NFkB inh inactive and TRPM1 prom inh inactive.
`CN(C)/C=C/C(=O)c1ccc(N2CCN(c3ncc(C(F)(F)F)cc3Cl)CC2)cc1` gave Shn3 inh set2 inactive, KKLEB tox inactive, CF NFkB inh inactive, Peg3 prom inh 73, LMP1 NFkB inh inactive and TRPM1 prom inh inactive.
